These results are taken from ChEMBL document CHEMBL2218924, “A broad activity screen in support of a chemogenomic map for kinase signalling research and drug discovery” (Biochem J, 2013).

SMILES strings stand for the structures.

Test [1] deals with Death-associated protein kinase 1 (Homo sapiens) (UniProt P53355). The note with it: at 10 µM.
The target of test [2] is Death-associated protein kinase 2 (Homo sapiens) (UniProt Q9UIK4). Conditions: at 1 µM.
For test [3] the target is unchanged. Conditions: at 10 µM.
The target of test [4] is T1, Serine/threonine-protein kinase DCLK2 (Homo sapiens) (UniProt Q8N568).
T1 sequence (whole entry): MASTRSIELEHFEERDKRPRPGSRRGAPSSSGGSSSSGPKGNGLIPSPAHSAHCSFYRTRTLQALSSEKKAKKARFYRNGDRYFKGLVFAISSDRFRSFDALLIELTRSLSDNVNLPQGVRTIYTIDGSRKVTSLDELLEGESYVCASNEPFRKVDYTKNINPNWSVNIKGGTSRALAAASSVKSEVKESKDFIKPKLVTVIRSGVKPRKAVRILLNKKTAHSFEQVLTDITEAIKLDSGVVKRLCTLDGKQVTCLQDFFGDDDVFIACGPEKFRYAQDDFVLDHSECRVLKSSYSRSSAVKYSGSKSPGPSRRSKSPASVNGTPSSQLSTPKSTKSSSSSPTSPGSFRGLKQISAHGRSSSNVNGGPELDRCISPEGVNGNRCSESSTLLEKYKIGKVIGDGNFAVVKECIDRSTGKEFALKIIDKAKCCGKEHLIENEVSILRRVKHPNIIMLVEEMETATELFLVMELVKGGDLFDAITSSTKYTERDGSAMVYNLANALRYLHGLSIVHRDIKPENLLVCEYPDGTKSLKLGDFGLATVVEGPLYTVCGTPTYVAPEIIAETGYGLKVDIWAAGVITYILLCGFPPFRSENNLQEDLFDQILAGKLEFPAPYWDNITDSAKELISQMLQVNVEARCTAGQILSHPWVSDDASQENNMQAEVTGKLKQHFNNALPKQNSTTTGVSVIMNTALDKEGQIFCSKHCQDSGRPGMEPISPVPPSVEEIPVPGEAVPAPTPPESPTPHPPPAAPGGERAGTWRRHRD
Conditions: at 1 µM.

Test [5] concerns the target T1, Serine/threonine-protein kinase DCLK2 (Homo sapiens). The note with it: at 10 µM.
Test [6] concerns the target T2, Discoidin domain-containing receptor 2 (Homo sapiens) (UniProt Q16832).
T2 sequence (whole entry): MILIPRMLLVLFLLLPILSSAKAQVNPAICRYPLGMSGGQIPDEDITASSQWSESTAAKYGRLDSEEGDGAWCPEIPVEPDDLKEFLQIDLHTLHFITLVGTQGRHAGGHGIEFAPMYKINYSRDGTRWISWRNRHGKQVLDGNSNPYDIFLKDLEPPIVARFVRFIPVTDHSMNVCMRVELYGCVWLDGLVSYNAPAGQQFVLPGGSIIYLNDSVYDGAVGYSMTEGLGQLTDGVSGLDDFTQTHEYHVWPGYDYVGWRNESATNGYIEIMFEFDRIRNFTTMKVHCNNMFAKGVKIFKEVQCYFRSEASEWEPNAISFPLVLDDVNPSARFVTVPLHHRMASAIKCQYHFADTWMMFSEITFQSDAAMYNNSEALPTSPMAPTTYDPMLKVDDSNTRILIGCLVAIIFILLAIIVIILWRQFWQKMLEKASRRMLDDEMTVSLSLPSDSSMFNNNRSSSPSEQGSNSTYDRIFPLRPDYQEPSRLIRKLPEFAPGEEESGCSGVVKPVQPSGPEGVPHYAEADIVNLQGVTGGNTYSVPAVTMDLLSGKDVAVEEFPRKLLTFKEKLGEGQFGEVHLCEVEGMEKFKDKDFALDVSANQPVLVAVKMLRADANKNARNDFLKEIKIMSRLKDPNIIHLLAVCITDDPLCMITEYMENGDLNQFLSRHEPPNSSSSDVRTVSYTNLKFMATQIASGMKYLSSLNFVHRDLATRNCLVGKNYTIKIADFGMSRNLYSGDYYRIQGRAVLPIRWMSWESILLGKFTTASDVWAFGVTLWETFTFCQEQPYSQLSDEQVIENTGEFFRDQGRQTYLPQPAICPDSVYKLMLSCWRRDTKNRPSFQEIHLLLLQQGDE
The note with it: at 1 µM.

For test [7], the target named is T2, Discoidin domain-containing receptor 2 (Homo sapiens). The note with it: at 10 µM.
Test [8] concerns the target T3, Myotonin-protein kinase (Homo sapiens) (UniProt Q09013).
T3 sequence (whole entry): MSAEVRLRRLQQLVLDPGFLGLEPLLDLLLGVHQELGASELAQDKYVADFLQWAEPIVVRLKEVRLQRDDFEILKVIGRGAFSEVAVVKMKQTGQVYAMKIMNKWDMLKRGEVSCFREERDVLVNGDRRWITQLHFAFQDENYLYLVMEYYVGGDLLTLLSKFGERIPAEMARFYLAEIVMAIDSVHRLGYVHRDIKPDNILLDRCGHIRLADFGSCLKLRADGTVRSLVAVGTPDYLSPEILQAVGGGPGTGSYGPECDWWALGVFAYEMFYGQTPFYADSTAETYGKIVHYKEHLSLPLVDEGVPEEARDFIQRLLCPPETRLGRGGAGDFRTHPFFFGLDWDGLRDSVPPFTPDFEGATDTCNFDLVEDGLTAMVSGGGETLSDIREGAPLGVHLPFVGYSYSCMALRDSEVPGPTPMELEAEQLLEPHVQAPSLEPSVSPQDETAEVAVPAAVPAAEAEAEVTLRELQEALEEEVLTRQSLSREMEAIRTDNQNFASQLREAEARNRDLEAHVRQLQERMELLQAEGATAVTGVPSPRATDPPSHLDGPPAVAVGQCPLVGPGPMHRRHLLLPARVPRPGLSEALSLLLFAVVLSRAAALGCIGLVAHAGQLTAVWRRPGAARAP
Conditions: at 1 µM.

Test [9] addresses T3, Myotonin-protein kinase (Homo sapiens). The note with it: at 10 µM.
Test [10] addresses T4, Serine/threonine-protein kinase 17A (Homo sapiens) (UniProt Q9UEE5).
T4 sequence (whole entry): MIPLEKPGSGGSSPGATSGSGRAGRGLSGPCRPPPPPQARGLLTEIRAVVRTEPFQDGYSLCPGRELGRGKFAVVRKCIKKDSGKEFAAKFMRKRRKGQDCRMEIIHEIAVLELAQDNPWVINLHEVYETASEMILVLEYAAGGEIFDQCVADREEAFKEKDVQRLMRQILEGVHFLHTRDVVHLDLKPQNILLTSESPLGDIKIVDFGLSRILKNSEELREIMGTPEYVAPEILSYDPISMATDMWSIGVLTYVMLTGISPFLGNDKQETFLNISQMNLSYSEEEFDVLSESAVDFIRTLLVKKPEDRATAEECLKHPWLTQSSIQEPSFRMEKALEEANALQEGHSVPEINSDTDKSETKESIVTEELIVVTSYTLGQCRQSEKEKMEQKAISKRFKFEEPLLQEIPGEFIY
Conditions: at 10 µM.

Test [11] has as its target T5, Dual specificity tyrosine-phosphorylation-regulated kinase 2 (Homo sapiens) (UniProt Q92630).
T5 sequence (whole entry): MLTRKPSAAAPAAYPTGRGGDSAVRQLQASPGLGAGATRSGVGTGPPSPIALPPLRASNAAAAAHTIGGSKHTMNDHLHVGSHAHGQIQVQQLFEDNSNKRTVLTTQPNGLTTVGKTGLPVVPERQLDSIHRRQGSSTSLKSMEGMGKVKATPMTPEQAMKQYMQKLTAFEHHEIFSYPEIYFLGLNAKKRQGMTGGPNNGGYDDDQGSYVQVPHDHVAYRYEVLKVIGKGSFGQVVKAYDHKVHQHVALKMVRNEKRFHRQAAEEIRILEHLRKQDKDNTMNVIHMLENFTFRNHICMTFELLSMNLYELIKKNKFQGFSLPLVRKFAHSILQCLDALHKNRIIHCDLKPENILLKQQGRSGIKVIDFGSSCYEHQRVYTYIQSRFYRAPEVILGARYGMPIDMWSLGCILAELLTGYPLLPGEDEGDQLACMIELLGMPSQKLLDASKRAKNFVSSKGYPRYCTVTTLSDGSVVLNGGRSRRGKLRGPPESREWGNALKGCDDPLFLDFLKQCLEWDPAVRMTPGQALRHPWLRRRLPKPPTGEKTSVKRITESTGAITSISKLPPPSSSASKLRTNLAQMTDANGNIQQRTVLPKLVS
The note with it: at 1 µM.

Test [12] concerns the target T5, Dual specificity tyrosine-phosphorylation-regulated kinase 2 (Homo sapiens). The note with it: at 10 µM.
Test [13] has as its target T6, Ephrin type-A receptor 1 (Homo sapiens) (UniProt P21709).
T6 sequence (whole entry): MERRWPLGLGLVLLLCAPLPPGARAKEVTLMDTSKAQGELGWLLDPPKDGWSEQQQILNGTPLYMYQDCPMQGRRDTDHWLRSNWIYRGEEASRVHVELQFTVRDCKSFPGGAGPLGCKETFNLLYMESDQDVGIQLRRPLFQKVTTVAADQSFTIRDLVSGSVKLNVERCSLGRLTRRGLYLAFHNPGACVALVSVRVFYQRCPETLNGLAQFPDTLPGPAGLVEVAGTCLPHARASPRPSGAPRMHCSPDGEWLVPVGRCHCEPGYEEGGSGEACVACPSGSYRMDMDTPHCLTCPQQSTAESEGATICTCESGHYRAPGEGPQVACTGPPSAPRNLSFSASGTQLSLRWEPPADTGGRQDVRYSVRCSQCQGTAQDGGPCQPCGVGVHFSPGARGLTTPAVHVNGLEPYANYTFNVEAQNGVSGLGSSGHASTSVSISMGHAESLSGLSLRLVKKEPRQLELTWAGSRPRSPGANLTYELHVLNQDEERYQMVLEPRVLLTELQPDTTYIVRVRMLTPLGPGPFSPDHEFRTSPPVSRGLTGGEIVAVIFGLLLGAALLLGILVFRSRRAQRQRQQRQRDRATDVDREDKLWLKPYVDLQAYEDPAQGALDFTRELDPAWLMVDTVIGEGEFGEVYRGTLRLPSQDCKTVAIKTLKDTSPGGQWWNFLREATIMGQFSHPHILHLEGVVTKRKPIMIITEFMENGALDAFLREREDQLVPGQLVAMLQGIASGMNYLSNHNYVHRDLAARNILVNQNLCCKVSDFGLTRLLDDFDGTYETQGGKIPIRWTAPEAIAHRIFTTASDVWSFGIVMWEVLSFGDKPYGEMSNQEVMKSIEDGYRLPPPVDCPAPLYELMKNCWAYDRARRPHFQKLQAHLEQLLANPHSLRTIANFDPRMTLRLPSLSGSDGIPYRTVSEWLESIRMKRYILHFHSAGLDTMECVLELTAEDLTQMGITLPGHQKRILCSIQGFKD
Conditions: at 1 µM.

Test [14] has as its target T6, Ephrin type-A receptor 1 (Homo sapiens). Conditions: at 10 µM.
In test [15] the target is Ephrin type-A receptor 2 (Homo sapiens) (UniProt P29317). The note with it: at 1 µM.
Ephrin type-A receptor 2 (Homo sapiens), sequence (P29317 whole entry): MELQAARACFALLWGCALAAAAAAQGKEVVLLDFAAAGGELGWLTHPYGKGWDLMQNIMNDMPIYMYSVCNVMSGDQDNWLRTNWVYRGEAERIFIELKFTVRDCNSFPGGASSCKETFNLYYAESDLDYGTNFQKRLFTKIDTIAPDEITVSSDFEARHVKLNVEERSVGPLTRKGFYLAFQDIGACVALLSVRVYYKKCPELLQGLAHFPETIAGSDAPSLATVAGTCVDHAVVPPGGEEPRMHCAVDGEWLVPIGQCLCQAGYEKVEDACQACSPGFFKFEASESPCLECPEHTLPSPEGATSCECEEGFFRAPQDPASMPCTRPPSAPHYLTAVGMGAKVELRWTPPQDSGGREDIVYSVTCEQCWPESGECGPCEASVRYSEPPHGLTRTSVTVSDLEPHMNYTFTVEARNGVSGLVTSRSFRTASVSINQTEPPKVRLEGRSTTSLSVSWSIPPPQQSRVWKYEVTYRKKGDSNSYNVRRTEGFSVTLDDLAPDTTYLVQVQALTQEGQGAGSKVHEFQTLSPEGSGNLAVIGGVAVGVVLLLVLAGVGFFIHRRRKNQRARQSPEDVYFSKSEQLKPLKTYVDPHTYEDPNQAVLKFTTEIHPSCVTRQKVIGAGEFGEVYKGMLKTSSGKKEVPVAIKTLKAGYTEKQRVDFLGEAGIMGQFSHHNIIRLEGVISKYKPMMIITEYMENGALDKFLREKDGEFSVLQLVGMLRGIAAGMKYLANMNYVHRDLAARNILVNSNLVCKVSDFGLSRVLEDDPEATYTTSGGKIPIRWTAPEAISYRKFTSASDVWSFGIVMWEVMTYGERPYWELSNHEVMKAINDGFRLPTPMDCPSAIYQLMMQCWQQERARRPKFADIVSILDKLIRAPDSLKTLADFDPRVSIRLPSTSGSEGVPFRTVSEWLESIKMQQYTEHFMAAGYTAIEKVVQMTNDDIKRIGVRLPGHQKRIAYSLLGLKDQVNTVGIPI
Test [16] has the same target. Conditions: at 10 µM.
The target of test [17] is T7, Ephrin type-A receptor 3 (Homo sapiens) (UniProt P29320).
T7 sequence (whole entry): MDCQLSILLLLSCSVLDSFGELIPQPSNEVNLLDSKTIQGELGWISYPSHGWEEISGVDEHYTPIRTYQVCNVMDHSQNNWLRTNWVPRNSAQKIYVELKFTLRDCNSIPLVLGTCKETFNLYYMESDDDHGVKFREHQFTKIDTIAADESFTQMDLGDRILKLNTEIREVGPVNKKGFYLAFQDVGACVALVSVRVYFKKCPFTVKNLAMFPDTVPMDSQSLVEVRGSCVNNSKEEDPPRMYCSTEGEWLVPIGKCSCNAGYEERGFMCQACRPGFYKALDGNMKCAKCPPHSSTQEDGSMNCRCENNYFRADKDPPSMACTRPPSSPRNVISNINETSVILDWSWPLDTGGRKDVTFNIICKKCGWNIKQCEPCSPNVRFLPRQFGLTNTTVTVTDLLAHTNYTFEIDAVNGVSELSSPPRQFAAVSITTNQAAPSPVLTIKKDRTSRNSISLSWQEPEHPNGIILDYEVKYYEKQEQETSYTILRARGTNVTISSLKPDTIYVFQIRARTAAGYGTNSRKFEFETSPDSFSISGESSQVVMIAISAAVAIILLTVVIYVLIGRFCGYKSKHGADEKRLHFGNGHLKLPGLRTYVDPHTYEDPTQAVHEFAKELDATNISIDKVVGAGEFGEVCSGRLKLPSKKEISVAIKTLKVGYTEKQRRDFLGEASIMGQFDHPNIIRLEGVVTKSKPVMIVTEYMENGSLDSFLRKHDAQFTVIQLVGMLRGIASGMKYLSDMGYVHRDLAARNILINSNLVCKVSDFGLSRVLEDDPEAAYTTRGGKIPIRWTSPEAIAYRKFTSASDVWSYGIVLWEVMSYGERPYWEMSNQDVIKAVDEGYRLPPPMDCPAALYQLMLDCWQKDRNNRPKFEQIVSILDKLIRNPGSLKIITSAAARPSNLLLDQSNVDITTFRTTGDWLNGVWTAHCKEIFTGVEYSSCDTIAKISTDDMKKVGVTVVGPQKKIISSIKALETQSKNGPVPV
Conditions: at 1 µM.

Test [18] has as its target T4, Serine/threonine-protein kinase 17A (Homo sapiens). The note with it: at 1 µM.

Death-associated protein kinase 2 (Homo sapiens), sequence (Q9UIK4 whole entry, looked up): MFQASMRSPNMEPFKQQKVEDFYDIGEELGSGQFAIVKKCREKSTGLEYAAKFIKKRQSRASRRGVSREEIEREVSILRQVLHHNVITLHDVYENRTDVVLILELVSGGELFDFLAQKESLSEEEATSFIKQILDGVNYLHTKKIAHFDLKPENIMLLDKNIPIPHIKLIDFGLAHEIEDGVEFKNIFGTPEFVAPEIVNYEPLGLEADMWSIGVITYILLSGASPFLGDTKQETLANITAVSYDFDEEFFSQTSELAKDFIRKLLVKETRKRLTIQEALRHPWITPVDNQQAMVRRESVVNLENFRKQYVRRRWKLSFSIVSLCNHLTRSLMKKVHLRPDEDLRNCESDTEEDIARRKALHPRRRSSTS
Death-associated protein kinase 1 (Homo sapiens), sequence (P53355 whole entry, looked up): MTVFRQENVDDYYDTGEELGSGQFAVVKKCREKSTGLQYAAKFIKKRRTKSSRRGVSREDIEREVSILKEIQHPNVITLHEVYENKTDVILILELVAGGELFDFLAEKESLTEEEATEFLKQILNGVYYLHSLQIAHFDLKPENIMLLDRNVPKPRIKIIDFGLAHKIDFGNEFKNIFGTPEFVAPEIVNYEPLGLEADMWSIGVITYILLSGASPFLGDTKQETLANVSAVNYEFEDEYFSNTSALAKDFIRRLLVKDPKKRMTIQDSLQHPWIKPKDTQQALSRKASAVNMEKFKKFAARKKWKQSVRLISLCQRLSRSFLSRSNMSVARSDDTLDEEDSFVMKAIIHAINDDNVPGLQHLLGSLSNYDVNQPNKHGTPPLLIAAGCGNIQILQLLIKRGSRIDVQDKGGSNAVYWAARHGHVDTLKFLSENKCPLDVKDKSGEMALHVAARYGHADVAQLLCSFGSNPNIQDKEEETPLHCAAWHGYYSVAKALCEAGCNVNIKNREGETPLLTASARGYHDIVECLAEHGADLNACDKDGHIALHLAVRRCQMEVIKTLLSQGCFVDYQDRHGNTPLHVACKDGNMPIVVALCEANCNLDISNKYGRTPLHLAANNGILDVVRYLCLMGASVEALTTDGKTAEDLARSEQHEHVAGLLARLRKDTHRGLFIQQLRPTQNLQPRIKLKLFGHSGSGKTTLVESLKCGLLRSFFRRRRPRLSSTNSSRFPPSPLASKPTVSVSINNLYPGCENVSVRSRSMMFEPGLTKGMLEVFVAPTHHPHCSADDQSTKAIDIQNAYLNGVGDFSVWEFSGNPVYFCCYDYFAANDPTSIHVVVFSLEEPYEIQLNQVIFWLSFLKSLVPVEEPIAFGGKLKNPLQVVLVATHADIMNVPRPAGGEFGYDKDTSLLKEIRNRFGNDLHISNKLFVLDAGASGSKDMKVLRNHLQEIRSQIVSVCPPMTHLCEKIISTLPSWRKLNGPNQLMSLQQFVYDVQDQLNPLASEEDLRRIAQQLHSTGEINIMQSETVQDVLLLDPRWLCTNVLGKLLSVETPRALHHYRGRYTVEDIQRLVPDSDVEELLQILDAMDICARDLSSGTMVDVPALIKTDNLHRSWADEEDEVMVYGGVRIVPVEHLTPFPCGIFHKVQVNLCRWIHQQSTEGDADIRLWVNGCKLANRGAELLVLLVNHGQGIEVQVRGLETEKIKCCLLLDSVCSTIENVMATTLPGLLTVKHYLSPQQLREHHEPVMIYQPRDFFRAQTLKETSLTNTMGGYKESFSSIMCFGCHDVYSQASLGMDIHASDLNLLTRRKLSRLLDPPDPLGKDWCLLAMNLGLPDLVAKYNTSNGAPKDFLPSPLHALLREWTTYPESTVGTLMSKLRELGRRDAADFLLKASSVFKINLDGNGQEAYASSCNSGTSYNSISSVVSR

As usually defined, the residual activity is the signal under treatment as a percentage of the control signal. As to `CC(C)n1cnc2/c(=N/c3cccc(Cl)c3)nc(NCCO)[nH]c21`, the residual activity in test [1] was determined as 94%; in test [2], 104%; in [3], 98%; in test [4], 103%; in test [5], 94%; in [6], 94%. Moreover, the residual activity was determined as 93% in test [7]; 124% in [8]; 74% in [9]; 83% in [10]; 95% in test [11]; 69% in test [12]. For the same compound, the residual activity in [13] turned out to be 86%; in [14], 42%; in test [15] it was 82%; in test [16] it was 65%; in test [17], 82%.
Regarding `CN(C)CCCn1cc(C2=C(c3c[nH]c4ccccc34)C(=O)NC2=O)c2ccccc21`, the residual activity is 75% in [1]; 72% in [2]; 33% in test [3]; 88% in test [5]; 113% in [6]; 82% in test [7]. In addition, the residual activity in [8] stood at 31%; in test [9] it was 25%; in [18] it was 108%; in test [10], 46%; in test [14] it was 37%; in test [15] it was 102%. Besides, the residual activity amounted to 68% in test [16] and 109% in test [17].
